Experimental findings from PubChem BioAssay are described below.

Structures are written as SMILES. Measured potencies and affinities stand elsewhere. A number with no mark means an inactive call. The rule behind the calls is not given here.

The assay has as its target Melanocortin receptor 4 (Homo sapiens) (UniProt P32245). The assay can be described thus: blockade of melanocortin 4 receptor signaling – cell-based, plate reader, cherry pick, counter-screen for LGR2 antagonist project, dose response (AID 743444). The conditions noted are these: MC4R-expressing cells, antagonist mode; series mostly up to 35 µM; activity change, negative = inhibition: at the top concentration. On the technique in general: Counterscreens check selectivity or assay interference.
For the compound `CCOc1cccc2sc(Nc3nc4ccc(NC(C)=O)cc4s3)nc12`, the “activity change, negative = inhibition” value was 63.6%.

For `COc1ccc(CCNC(=O)C2CCN(S(=O)(=O)c3ccc(Cl)cc3)CC2)cc1OC`, the “activity change, negative = inhibition” value is 48.3%.

`CCCCn1nnnc1C(c1cc2ccccc2o1)N1CCN(c2ccncc2)CC1` (stereo not given): the “activity change, negative = inhibition” value is -24.1%.

With `CNCc1ccccc1Sc1ccc(O)c(O)c1`, the “activity change, negative = inhibition” value is 2.7%.

Consider `C[C@H]1CCCCO[C@@H](CN(C)C(=O)Nc2ccc(C(F)(F)F)cc2)[C@@H](C)CN([C@@H](C)CO)C(=O)c2cc(NC(=O)CCC(F)(F)F)ccc2O1`, for which the “activity change, negative = inhibition” value is -21.9%.

Take `COc1ccccc1CN(C)C[C@@H]1OCc2cnnn2CCCC(=O)N([C@H](C)CO)C[C@H]1C`: the “activity change, negative = inhibition” value was 36.4%.

Regarding `COc1ccc2cc(C#N)c(Nc3cccc(F)c3)nc2c1`, the “activity change, negative = inhibition” value was 81.7%.

For the compound `Cc1ccc2nc(C(F)(F)F)c(C#N)c(N)c2c1`, the “activity change, negative = inhibition” value is -23.5%.

Turning to `Cn1c(=O)c2cc(NC(=O)NCc3ccccc3)ccc2n1C/C=C/c1ccccc1`, the “activity change, negative = inhibition” value was -16.3%.

With `O=C(Nc1ccc(N2CCN(C(=O)c3ccccc3)CC2)cc1)c1cc2ccccc2o1`, the “activity change, negative = inhibition” value is -16.1%.

Consider `COc1cc(/C=N/Nc2nc(C)nc3c2cnn3-c2ccccc2)ccc1O`, for which the “activity change, negative = inhibition” value was 25.4%.

In the case of `COc1ccc(-c2cc(C(F)(F)F)nc(S(=O)(=O)CCCC(=O)Nc3cccc(O)c3)n2)cc1OC`, the “activity change, negative = inhibition” value was 84.3% [at 16 µM].

In the case of `O=C(CSc1ncnc2[nH]ncc12)Nc1nc(-c2ccc(F)c(F)c2)cs1`, the “activity change, negative = inhibition” value was 74.6%.

As for `CC(C)N(C(=O)COC(=O)c1ccccc1C(=O)c1ccc(Cl)c([N+](=O)[O-])c1)C(C)C`, the “activity change, negative = inhibition” value was 94.9%.

`O=C(c1ccc2c(c1)OCCO2)C1CCN(S(=O)(=O)c2ccc(F)cc2)CC1`: the “activity change, negative = inhibition” value is 68.4%.

Consider `O=[N+]([O-])c1cc(S(=O)(=O)N2CCCCCC2)ccc1Cl`, for which the “activity change, negative = inhibition” value was 46.7%.

For the compound `C[C@@H]1CN([C@H](C)CO)C(=O)Cc2cc(NC(=O)CCC(F)(F)F)ccc2O[C@@H]1CN(C)CC1CCCCC1`, the “activity change, negative = inhibition” value is 3.39%.

As for `COc1ccc(S(=O)(=O)N2CCOCC2)cc1NC(=O)COc1ccc(C)cc1`, the “activity change, negative = inhibition” value is 102%.

`CCOc1cc(/C=C/C(=O)Nc2ccc(C(=O)NCCN(CC)CC)cc2)ccc1OCC(C)C`: the “activity change, negative = inhibition” value was -2.18%.

Take `O=C(Cn1ncc(Cl)c(Cl)c1=O)N1CCOCC1`: the “activity change, negative = inhibition” value was 12.2%.

As for `O=C(CSc1nc2ccccc2[nH]1)Nc1nc(-c2cccc(Br)c2)cs1`, the “activity change, negative = inhibition” value was 29.1%.

As to `CC(C)c1ccc2c(c1)C(N1CCNCC1)Cc1ccc(F)cc1S2` (stereo not given), the “activity change, negative = inhibition” value was 21.3%.

As to `COc1cc(NC2CCCCC2O)c2nc(-c3ccc(Cl)cc3)ccc2c1` (stereo not given), the “activity change, negative = inhibition” value was 70.1%.

As to `COc1cccc(C#Cc2ccc([C@@H]3[C@@H](CO)N(C(=O)C4CCC4)[C@H]3C#N)cc2)c1`, the “activity change, negative = inhibition” value was -28.4%.

As to `CCOCCCn1c(SCc2nc3ccccc3s2)nc2ccccc2c1=O`, the “activity change, negative = inhibition” value was 9.56%.

Turning to `CC(C)OC(=O)c1ccc(NCc2cc(O)ccc2O)cc1Cl`, the “activity change, negative = inhibition” value was 36.8%.

For the compound `O=C(c1ccc(CSc2nc3ccncc3[nH]2)cc1)N1CCN(c2cccc(Cl)c2)CC1`, the “activity change, negative = inhibition” value is 42.7%.

For the compound `c1ccc(COc2cccc(-c3cc4nc(NCCCn5ccnc5)ccn4n3)c2)cc1`, the “activity change, negative = inhibition” value was -3.54%.

For the compound `O=C(C[C@@H]1C[C@H]2c3cc(NC(=O)c4ccc5c(c4)OCO5)ccc3O[C@H]2[C@@H](CO)O1)NCc1ccc(Oc2ccccc2)cc1`, the “activity change, negative = inhibition” value is 8.8% [at 16 µM].

For `N#C[C@@H]1[C@H](c2ccc(C#Cc3cccc(F)c3)cc2)[C@@H](CO)N1C(=O)C1CC1`, the “activity change, negative = inhibition” value is -26.4%.

Take `CC(=O)c1ccc(Nc2cc(C)nc3c(C)cc(C)cc23)cc1`: the “activity change, negative = inhibition” value is 33.5%.

Turning to `Oc1ccc(-c2csc(-c3cccnc3)n2)c(O)c1`, the “activity change, negative = inhibition” value is 18.2%.

In the case of `COc1ccc(C(=O)CC(Sc2ccccc2N)c2ccc(OC)cc2)cc1` (stereo not given), the “activity change, negative = inhibition” value is -30.1%.

As to `Cc1ccc(S(=O)(=O)Nc2ccc3c(c2)C(=O)N([C@H](C)CO)C[C@@H](C)[C@H](CN(C)S(=O)(=O)c2cccs2)OCCCC[C@@H](C)O3)cc1`, the “activity change, negative = inhibition” value was -10.1%.

In the case of `COC(=O)c1ccc(Nc2cc(C)nc3ccc(C)cc23)cc1`, the “activity change, negative = inhibition” value was 46.1%.

Consider `Cc1ccc(NC(=O)c2ncn(CC(=O)N3CCN(c4ccccn4)CC3)n2)cc1C`, for which the “activity change, negative = inhibition” value was 43.8%.

As to `CC(C)(C)c1ccc(Cn2c(=O)cnc3ccccc32)cc1`, the “activity change, negative = inhibition” value is 112%.

For the compound `CCOC(=O)c1c(C)n(C)c2ccc(OCC(O)CNCCc3ccccc3)cc12` (stereo not given), the “activity change, negative = inhibition” value is 83.6%.

`Cc1cccc(Cn2ncc(Cl)c(Cl)c2=O)c1`: the “activity change, negative = inhibition” value is 44.8%.

For the compound `COc1ccccc1N1CCN(C(=O)c2sc3nc(-c4ccc(F)cc4)cn3c2C)CC1`, the “activity change, negative = inhibition” value is -16.4%.
